Assay outcomes (PubChem)
Tau filament bind: binders of human tau filaments | P10636 | recombinant tau filaments, thioflavin S fluorescence, 15 h; filaments grown with octadecylsulfate alongside compound | Potency, µM (doses to about 57.1 µM), for the others: at the highest dose activity change, negative = inhibition | hit rate 2% among 71,000 | AID 596;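 also: % is scaled to controls: 0 for no effect and ±100 for the full control effect; actives lower thioflavin S fluorescence by blocking filaments or displacing dye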
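His-tagged recombinant human tau (exons 2, 3, 10; 1 uM final) fibrillized with 30 uM sodium octadecylsulfate, 15 h at 37 C, in pH 7.4 HEPES buffer with 10 uM thioflavine S and 5 mM DTT. Reduced ThS fluorescence (450/510 nm) marks activity.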
FLuc inh: blocks Photinus pyralis firefly luciferase activity | Potency, µM (top dose mostly 57.1 µM), inactives show at the highest dose activity change, negative = inhibition, most hits filed as inhibitors | hit rate 2.2% among 72,000 | purified firefly luciferase, luminescence, 8 min | P08659; also: % is scaled to controls: 0 for no effect and ±100 for the full control effect; nearly all actives have a fitted effect of over 40% in size
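Firefly luciferase (PKLight detection mix) with 10 uM ATP in pH 7.2 imidazole buffer (KCl, MgCl2, Tween 20, BSA). Compounds tested across a concentration series (qHTS). Luminescence read after 8 min at ambient temperature.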
Caspase-7 inhib: blocks human caspase-7 allosterically or competitively. hit rate 0.02% among 75,000. P55210. AID 889. Potency, µM (highest dose often 57.5 µM), without a hit: at the highest dose activity change, negative = inhibition, hits mostly inhibitors. recombinant caspase-7, Ac-DEVD-AFC fluorescence rate; active = well fitted inhibition curve with a large enough effect in the main read-out, with a control signal flat, not every such curve was filed as active; inconclusive = small, poorly fitted or top-dose-only effect, or a change in a side signal; also: % of control where 0% means no effect
Casp1 inh: blocks human caspase-1 allosterically or competitively. hit rate 0.03% among 75,000. AID 900. Potency, µM (series often up to 57.5 µM), inactives show at the top dose activity change, negative = inhibition, actives largely listed as inhibitors. Caspase-1 enzyme, Ac-WEHD-AFC fluorogenic rate;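 also: plate controls were vehicle for no effect and no substrate for full effect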
PK Bst: pyruvate kinase (B. stearothermophilus) modulation; Potency, µM; purified pyruvate kinase, luminescence ATP production; ribose 5-phosphate activator present at AC10; hit rate 1.2% among 51,000; in the data active = potency below about 11 µM; inconclusive = mostly about 12 µM to 25 µM;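 the screen sought inhibitors and activators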;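 also: scaled between full activation by ribose 5 phosphate and full inhibition by luteolin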
Active calls of the source: *; [ ] = remark or other dose. This is a sample that favours compounds with a hit; in the whole collection about 4% have one here. Unless noted, calls follow the shape of the dose curve; as a rule, active = well fitted curve in the direction sought with a large enough effect; inconclusive = small, poorly fitted or top-dose-only effect, or another doubt; inactive = no such curve, though single readings can be large; an effect the other way counts as inactive or inconclusive. Potency is read from the fitted curve at half-maximal effect.

Results for N#Cc1nc(-c2ccc(OCc3ccc(Cl)cc3)cc2)oc1NCCCn1ccnc1 ?
Tau filament bind: -18.1%; FLuc inh: 5.0%; Caspase-7 inhib: -0.6%; Casp1 inh: -1.2%; PK Bst: 0.329*

What do the screens show for `CCN1CCCC1Cn1c(-c2ccccc2)nc2c(N(CCOC)CCOC)nc(C)nc21` (centres undefined)?
Tau filament bind: 40.5%; Caspase-7 inhib: -1.7%; Casp1 inh: -5.8%

What do the screens show for `c1ccc(Nc2ccccc2Nc2ccccn2)nc1`?
Tau filament bind: 36.8%; FLuc inh: 1.2%; Caspase-7 inhib: -1.8%; Casp1 inh: -3.1%; PK Bst: >57

Results for COc1ccc(N2CC(O)=C(c3nc4ccccc4s3)C2=N)c(OC)c1 ?
Tau filament bind: -4.0%; FLuc inh: -3.5%; Caspase-7 inhib: -0.8%; Casp1 inh: -7.5%; PK Bst: >11.4

Results for Cc1nn(-c2nc3ccccc3[nH]2)c(N)c1-c1ccccc1 ?
Tau filament bind: 39.4%; FLuc inh: 7.94µM*; Caspase-7 inhib: -2.3%; Casp1 inh: -1.6%; PK Bst: 2.85*

Results for C[C@H](CCC(=O)O)[C@H]1CC[C@@H]2[C@@H]3CC[C@H]4C[C@@H](O)CC[C@@]4(C)[C@@H]3C[C@H](O)[C@@]21C ?
Tau filament bind: 4.7%[11.4 µM]; FLuc inh: 3.6%[11.4 µM]; Caspase-7 inhib: -5.7%[11.5 µM]; Casp1 inh: 3.3%[11.5 µM]

Results for O=C(c1csnn1)N1CCC[C@@]2(CCN(Cc3cc(C(F)(F)F)cc(C(F)(F)F)c3)C2)C1 ?
Tau filament bind: -9.9%; FLuc inh: 0.6%[11.4 µM]; Caspase-7 inhib: 1.6%; Casp1 inh: -0.1%

What do the screens show for `Cc1nc(N)sc1-c1csc(Nc2ccccn2)n1`?
Tau filament bind: 25.1µM*; FLuc inh: 12.6µM*; Caspase-7 inhib: -2.4%; Casp1 inh: -4.6%

Results for O=C(N[C@@H](Cc1ccccc1)C(=O)O)c1cccnc1 ?
Tau filament bind: -26.6%; FLuc inh: 2.4%; Caspase-7 inhib: 1.1%; Casp1 inh: -0.2%

How did COc1cccc(Nc2ncc3nc(-c4cc(F)cc(F)c4)c(=O)n(CCC#N)c3n2)c1 do in these assays?
Tau filament bind: 0.794µM*; FLuc inh: 1.8%[11.4 µM]; Caspase-7 inhib: inconclusive

Results for c1ccc(Nc2cc(Nc3ccccc3)[nH]n2)cc1 ?
Tau filament bind: 20µM*; FLuc inh: -26.2%; Caspase-7 inhib: -0.4%; Casp1 inh: -2.4%; PK Bst: inactive

Results for Cc1ccc(C#CC2C=CC(Oc3ccc4c(c3)OCO4)C(CO)O2)c(C)c1 (centres undefined) ?
Caspase-7 inhib: 0.2%[11.5 µM]; Casp1 inh: -8.1%[11.5 µM]

How did FC(F)(F)c1cc(-c2ccco2)nc(NCc2cccnc2)n1 do in these assays?
Tau filament bind: 20µM*; FLuc inh: -1.7%; Caspase-7 inhib: -8.4%; Casp1 inh: -3.1%; PK Bst: >57

How did Nc1c(C(=O)OCC2CCCO2)c2nc3ccccc3nc2n1C1CCCCC1 (centres undefined) do in these assays?
Tau filament bind: inconclusive; FLuc inh: -1.6%; Caspase-7 inhib: -24.4%; Casp1 inh: inconclusive; PK Bst: 8.91*

How did C=CCn1c(SCC(=O)Nc2ccc(N(C)C)cc2)nnc1-c1cccc(C)c1 do in these assays?
Tau filament bind: 25.1µM*; FLuc inh: -11.8%; Caspase-7 inhib: -1.1%; Casp1 inh: -1.6%; PK Bst: >57

Results for COc1cccc(-c2ccc3ncnc(NC4CC4)c3c2)c1 ?
Tau filament bind: 1.4%; FLuc inh: -3.3%[2.29 µM]; Caspase-7 inhib: 0.9%; Casp1 inh: -1.3%

What do the screens show for `Nc1nc(N)c2nn(-c3ccc(C(=O)O)cc3)nc2n1`?
Tau filament bind: -0.8%[11.4 µM]; FLuc inh: 2.5%[11.4 µM]; Caspase-7 inhib: -0.4%[11.5 µM]; Casp1 inh: -1.8%[11.5 µM]

Results for O=c1cnnc(SCCc2ccccc2)[nH]1 ?
Tau filament bind: 7.94µM*; FLuc inh: inconclusive; Caspase-7 inhib: inconclusive; Casp1 inh: inconclusive; PK Bst: >57

How did O=C(N/N=C1/C[C@@H](O)[C@@H](O)[C@@H]2[C@@H]3C(=O)N(C4CCCCC4)C(=O)[C@H]3CC[C@H]12)OCc1ccccc1 do in these assays?
FLuc inh: -2.7%[11.4 µM]; Caspase-7 inhib: -0.9%[11.5 µM]; Casp1 inh: 1.1%[11.5 µM]

Results for O=C(Nc1ccc(Nc2ccccc2)cc1)c1ccc(Br)o1 ?
Tau filament bind: 15.8µM*; FLuc inh: -9.7%; Caspase-7 inhib: -4.3%; Casp1 inh: -5.0%

How did CCCC(=O)Nc1cccc(-c2nc3ccccc3o2)c1 do in these assays?
Tau filament bind: 40.8%; FLuc inh: -4.2%; Caspase-7 inhib: -2.4%; Casp1 inh: -0.2%; PK Bst: >57

What do the screens show for `COc1ccc(OC)c2[nH]c(=O)c(CCNS(=O)(=O)c3ccc(Cl)cc3)cc12`?
Tau filament bind: 15.3%; FLuc inh: -1.5%; Caspase-7 inhib: -4.0%; Casp1 inh: -2.2%; PK Bst: 4.35*

What do the screens show for `CC(=O)O[C@@H]1CC[C@]2(C)C(=C[C@@H]([C@@H]3C=C4C[C@@H](OC(C)=O)CC[C@]4(C)C4=C3[C@H]3C[C@@H]5O[C@@]6(CC[C@H](C)CO6)[C@@H](C)[C@@H]5[C@@]3(C)CC4)C3=C2CC[C@@]2(C)[C@H]4[C@@H](C)[C@]5(CC[C@H](C)CO5)O[C@@H]4C[C@H]32)C1`?
Tau filament bind: 6.5%[11.4 µM]; FLuc inh: -1.1%[11.4 µM]; Caspase-7 inhib: -0.1%[11.5 µM]; Casp1 inh: 0.0%[11.5 µM]

What do the screens show for `O=C1CCC(c2ccccc2)=NN1c1nc2ccccc2s1`?
Tau filament bind: 6.7%[11.4 µM]; FLuc inh: -3.8%[11.4 µM]; Caspase-7 inhib: 1.4%[11.5 µM]; Casp1 inh: 2.2%[11.5 µM]

How did COCCCn1cnc2oc3nc4ccccc4nc3c2c1=O do in these assays?
Tau filament bind: 0.0%; FLuc inh: 25.1µM*; Caspase-7 inhib: 2.5%; Casp1 inh: -7.9%

How did CCOc1ccccc1N1CCN(S(=O)(=O)c2cccc3nsnc23)CC1 do in these assays?
Tau filament bind: 20µM*; FLuc inh: 2.2%; Caspase-7 inhib: -3.9%; Casp1 inh: -1.0%; PK Bst: inconclusive

What do the screens show for `Cc1csc(NC(=O)c2cc3c(s2)CCC3)n1`?
Tau filament bind: 9.3%; FLuc inh: 2.51µM*; Caspase-7 inhib: -1.8%; Casp1 inh: 0.0%; PK Bst: inconclusive

How did O=C(Nc1cccc(-c2nc3ccccc3[nH]2)c1)c1cccc(NC(=O)c2ccco2)c1 do in these assays?
Tau filament bind: inactive; FLuc inh: -21.7%; Caspase-7 inhib: -4.3%; Casp1 inh: -1.0%; PK Bst: >57

What do the screens show for `COc1ccc(C(=O)Nc2cccc(C)c2)cc1`?
Tau filament bind: 6.8%[11.4 µM]; FLuc inh: 6.31µM*; Caspase-7 inhib: 1.1%; Casp1 inh: -2.4%

Results for COc1ccc2[nH]cc(CCNc3nc(-c4c(C)noc4C)nc4ccccc34)c2c1 ?
Tau filament bind: 15.7%; FLuc inh: -6.2%[2.29 µM]; Caspase-7 inhib: -7.6%; Casp1 inh: -6.7%

Results for CCO ?
Tau filament bind: 2.7%; Caspase-7 inhib: 0.9%; Casp1 inh: -3.5%

Results for C[C@@H]1C=CCC(=O)OC[C@H](C)C(=O)OC[C@H]2O[C@H]1C=C[C@@H]2O ?
FLuc inh: -0.9%[11.4 µM]; Caspase-7 inhib: 2.6%[11.5 µM]; Casp1 inh: 0.9%[11.5 µM]

What do the screens show for `COCC(=O)/C=C1\Sc2ccccc2N1C`?
Tau filament bind: -5.6%; FLuc inh: -0.5%; Caspase-7 inhib: 0.7%; Casp1 inh: 1.8%; PK Bst: >57
